Hits are enriched below; roughly 11% of the tested compounds scored in any of these assays.
IMPase Li inh = cell-permeable IMPase inhibitors with lithium potentiation; actives 0.35% (n = 210,000); AID 1457; Potency, µM (doses to about 59.4 µM), inactives show top-dose activity, negative = IMPase inhibition, hits mostly inhibitors; CHO-M1 cells, IP1 TR-FRET (IP-One), carbachol + lithium; active = well fitted curve in the direction sought with a large enough effect; inconclusive = small, poorly fitted or top-dose-only effect, or another doubt; inactive = no such curve, though single readings can be large; an effect the other way counts as inactive or inconclusive;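 also: IP1 builds up when IMPase is blocked and the TR-FRET signal falls; potency is read from the fitted curve at half-maximal effect; plate controls were basal vehicle for no effect and high inhibitor control for full effect; nearly all actives have a fitted effect of over 50% in size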
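Concentration–response in CHO-M1 cells, lithium-potentiated; 30 min at 37C. IP1 detected by competitive TR-FRET after 10 min lysis at RT. Hill-fitted AC50.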
HPGD block = inhibitors of human 15-hydroxyprostaglandin dehydrogenase (HPGD); P15428; actives 4.3% (n = 150,000); purified HPGD, NADH fluorescence kinetic, PGE2 substrate; Potency, µM, without a hit: at the highest dose activity change, negative = inhibition, most hits filed as inhibitors; also: potency is read from the fitted curve at half-maximal effect
Target sequence (P15428 whole entry, looked up): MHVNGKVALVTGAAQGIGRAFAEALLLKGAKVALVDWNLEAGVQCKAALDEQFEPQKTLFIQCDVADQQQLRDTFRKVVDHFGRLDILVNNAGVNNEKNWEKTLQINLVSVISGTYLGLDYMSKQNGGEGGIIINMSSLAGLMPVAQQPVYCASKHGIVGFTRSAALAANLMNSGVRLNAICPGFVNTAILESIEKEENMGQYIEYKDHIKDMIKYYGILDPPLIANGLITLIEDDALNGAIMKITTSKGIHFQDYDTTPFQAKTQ
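NADH formation kinetics: reaction with 30 uM PGE2 and 1 mM NAD+ (final), 20 nM enzyme, Tris-HCl pH 8 with Tween 20, after 15 min compound preincubation at room temperature. Fluorescence change, last versus first of five reads.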
IMPase cell inh = membrane-permeable compound that blocks inositol monophosphatase. P97697. CHO-M1 cells, IP1 accumulation, HTRF TR-FRET ratio. inhibition (IP1 accumulation), % at 46.1 µM. 120,000 tested, under 10 active; active = well fitted curve in the direction sought with a large enough effect in the signal ratio, not every such curve was filed as active; inconclusive = small, poorly fitted or top-dose-only effect, or a change in a side signal; inactive = no such curve, though single readings can be large or run the other way; the % refers to the signal ratio;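 also: cells stimulated with carbachol in lithium chloride buffer; plate controls were DMSO basal wells for no effect and reference inhibitor wells for full effect; higher means more IMPase inhibition seen as more IP1 and lower FRET ratio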
Target sequence (P97697 whole entry, looked up): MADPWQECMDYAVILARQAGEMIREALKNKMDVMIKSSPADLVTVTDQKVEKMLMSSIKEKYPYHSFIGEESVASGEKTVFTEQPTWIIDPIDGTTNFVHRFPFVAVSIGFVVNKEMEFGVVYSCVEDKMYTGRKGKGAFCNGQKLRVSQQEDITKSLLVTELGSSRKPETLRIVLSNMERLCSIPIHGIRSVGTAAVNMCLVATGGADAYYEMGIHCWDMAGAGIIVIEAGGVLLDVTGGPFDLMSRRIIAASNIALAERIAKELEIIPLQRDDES
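CHO-M1, 2000 cells/well, cultured 16–30 h; cpd up to 46 uM; carbachol (50 uM solution, stimulation buffer w/ 50 mM LiCl, pH 7.4), 30 min 37C; IP-One TR-FRET, 10 min RT; Ex 320/Em 665, 620; Hill-fit AC50.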
PNC assembly inh = blocks assembly of the perinucleolar compartment; PC3M PTB-GFP, PNC prevalence imaging, 16 h; active compounds read low; activity change (PNC), negative = inhibition, % at 10 µM; actives 3.1% (n = 140,000);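 active = readout at or below -70, meaning at least 70% loss of cells showing the perinucleolar compartment, a nuclear body marking cancer cells; inconclusive = readout between -30 and a set limit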;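 also: plate controls were DMSO wells for no effect and camptothecin positive control wells for full effect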
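Read-out is percentage of cells bearing a perinucleolar compartment, from automated 20x imaging of fixed, Hoechst-stained PC3M PTB-GFP cells. Cells were seeded 4 h, then exposed 16 h to compound (23 nl of library stock) in duplicate plates.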
ALOX12 inhib = blocks human 12-lipoxygenase activity; Potency, µM (top dose mostly 57.1 µM), without a hit: at the top dose activity change, negative = inhibition, usual class: inhibitors; AID 1452; actives 0.12% (n = 150,000); purified 12-hLO, xylenol orange hydroperoxide absorbance; active = well fitted curve in the direction sought with a large enough effect; inconclusive = small, poorly fitted or top-dose-only effect, or another doubt; inactive = no such curve, though single readings can be large; an effect the other way counts as inactive or inconclusive; also: potency is read from the fitted curve at half-maximal effect; nearly all actives have a fitted effect of over 55% in size
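Xylenol orange chromogenic assay: hydroperoxide from 12hLO oxidises Fe(II), giving red-shifted Fe(III)-XO absorbance. Conditions: 150 nM enzyme, 40 uM arachidonic acid, 25 mM Hepes pH 7.0, 0.01% Triton X-100, 30 min, room temperature.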
ALDH1A1 block = blocks purified human ALDH1A1 activity; P00352; Purified ALDH1A1, NADH fluorescence, propionaldehyde substrate; Potency, µM (highest dose often 75.3 µM), for the others: at the top dose activity, negative = inhibition, hits mostly inhibitors; actives 7.3% (n = 220,000); AID 1030;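 also: potency is read from the fitted curve at half-maximal effect; plate controls were no enzyme wells and a reference inhibitor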
An asterisk follows results filed as active; ? = inconclusive; / = no result shown; [ ] = dose if it differs, or a comment. Unless noted, calls follow the shape of the dose curve; as a rule, active = well fitted inhibition curve with a large enough effect (not every such curve was filed as active); inconclusive = small, poorly fitted or top-dose-only effect, or another doubt; inactive = no such curve, though single readings can be large or run the other way. Unless noted, % is scaled to controls: 0 for no effect and ±100 for the full control effect.

SMILES	IMPase Li inh	HPGD block	IMPase cell inh	PNC assembly inh	ALOX12 inhib	ALDH1A1 block
O=C(c1cnc(N2CCN(c3ncccn3)CC2)c2ccccc12)N1CCN(c2ccccn2)CC1	7%[38.3 µM]	-24%	7	?	-2%	?
CCOC(=O)N1CCC(NC(=O)CCC(=O)N2CC(C)Oc3ccccc32)CC1 (configuration not stated)	-4%[38.3 µM]	-6%	7	?	-2%	-8%
CCCC(=O)c1ccc(-c2ccccc2)cc1	-3%	7.1µM*	2	37	-5%	-3%
CCOc1ccc(NC(=O)CN2CCN(CC(=O)Nc3ccc(C(=O)OC)cc3)CC2)cc1	-1%	-13%	-5	15	-4%	7.1µM*
CCC/C=C(\CCC)C(NP(=O)(c1ccccc1)c1ccccc1)c1ccc(-c2ccccc2)cc1 (configuration not stated)	1%	-18%	/	/	-10%	-6%
Cc1cc(C(=O)N(C)C)sc1-c1ccccc1	-7%	6.3µM*	?	-3	-3%	0%
CCCCOC(=O)c1ccc(NC(=O)c2ccoc2C)cc1	24%[38.3 µM]	-15%	2	?	-3%	-8%
CC1CCN(C(=O)CSc2nc3ccccc3[nH]2)CC1	-5%[38.3 µM]	-23%	0	-26	-2%	?
Cc1cccc(C(=O)NC(=S)NNC(=O)c2ccccc2Cl)c1	2%	-3%	/	32	0%	22µM*
CC(=O)OC1C2CCC1C([N+]1(C)CCCCC1)CC2 (configuration not stated)	2%	/	/	/	/	1%
Cc1ccc(OC(=O)c2cc(-c3ccccc3)nc3ccc(C)cc23)cc1	/	/	0	/	/	/
Cc1cccc(N2CCN(C(=O)C3CCCN(S(=O)(=O)c4ccc(Br)s4)C3)CC2)c1C (configuration not stated)	/	/	2	/	/	/
O=C1CC(c2ccc3c(c2)OCO3)c2cc(O)ccc2O1 (configuration not stated)	31%	40µM*	/	/	-5%[0.00818 µM]	?
CCC(C)c1ccc(NC(=S)NC2CCN(Cc3ccccc3)CC2)cc1 (configuration not stated)	6%	-9%	-10	?	?	7.1µM*
C=CCn1c2ccccc2c2nnc(SCN3C(=O)c4ccccc4C3=O)nc21	5%[38.3 µM]	-29%	11	46	-2%	28µM*
COc1cc(C=O)c([N+](=O)[O-])cc1OC	3%	-20%	/	/	-9%	11µM*
Cc1cnc(CNc2ncncc2-c2cccc(C#N)c2)cn1	-8%	/	/	/	/	?
COc1cccc([C@H]2Nc3ccc(S(=O)(=O)Nc4cc(C)ccc4C)cc3[C@H]3C=CC[C@H]32)c1	/	/	-1	/	/	/
COc1ccccc1CNc1ncncc1-c1cccc(C#N)c1	17%	-20%	/	/	2%	-1%
Cc1ccc(NC(=O)CCCSc2ccccc2)cc1S(=O)(=O)N1CCOCC1	5%	/	/	/	/	-2%
COc1ccc2oc(=O)c(-c3csc(Nc4cccc(O)c4)n3)cc2c1	14%	-18%	/	60	-4%	-10%
Cc1ccc2[nH]c3c(NCCN4CCOCC4)ncnc3c2c1	29%[38.3 µM]	-15%	7	-84*	6%	-8%
Cn1c(SCC(=O)N2CCOCC2)nnc1-c1cccc(NC(=O)c2ccccc2F)c1	16%[38.3 µM]	-15%	-16	25	0%	25µM*
Fc1ccccc1CSc1nnc(-c2cccs2)o1	-5%[38.3 µM]	28µM*	5	-18	-4%	-2%
Clc1ccc2c(NCc3ccccn3)ncnc2c1	25%[38.3 µM]	?	-3	22	14%	3.5µM*
SMILES	IMPase Li inh	HPGD block	IMPase cell inh	PNC assembly inh	ALOX12 inhib	ALDH1A1 block
CCCC(C)c1nnc(NC(=O)C2CCCO2)s1 (configuration not stated)	50%[38.3 µM]	11µM*	17	-8	5%	3.5µM*
COc1cc(C(C(=O)NC(C)(C)C)N(Cc2ccc3c(c2)OCO3)C(=O)c2cnccn2)cc(OC)c1OC (configuration not stated)	43%[38.3 µM]	-10%	5	-21	4%	-4%
Cc1cc(=O)[nH]c(SCC(=O)Nc2ccc(C(=O)O)cc2)n1	-14%[38.3 µM]	22µM*	4	16	1%	?
O=C(c1ccco1)N(Cc1ccccc1)c1cccc([N+](=O)[O-])c1	7%	/	/	/	/	20µM*
CCOc1ccc(CSCCNC(=S)Nc2ccccc2)cc1	5%	-10%	16	-92*	?	3%
N#CC1=C(N)C(C#N)(C#N)C(c2ccc[nH]2)C2CCCC=C12 (configuration not stated)	3%[38.3 µM]	-26%	8	-9	-16%	?
C=CCn1c(SCC(=O)NCC2CCCO2)nc2scc(-c3ccco3)c2c1=O (configuration not stated)	21%[38.3 µM]	-26%	-11	-13	-2%	25µM*
COC(=O)c1c(-c2ccco2)csc1NC(=O)C1CC=CCC1C(=O)O (configuration not stated)	/	/	?	-29	-25%	13µM*
CC(C)CCNC(=O)c1ccc2c(c1)ncn2C1CCCC1	-4%	/	/	/	/	?
COc1cccc(C=NC=Nc2cccc(OC)c2)c1	36%	-11%	12	/	-1%	-4%
O=C1C(Nc2cccc(O)c2)=C(N2CCCCC2)C(=O)c2ccccc21	24%[38.3 µM]	-11%	11	47	2%	?
COc1ccc(S(=O)(=O)Nc2cc(C(=O)NC(C)C)ccc2N2CCOCC2)cc1	44%[38.3 µM]	-24%	-2	-5	6%	0.79µM*
COC(=O)c1ccc(C(NC(=O)OCc2ccccc2)/C(C)=C/[C@@H](C)C(=O)N2CCN(C)CC2)cc1 (some centres not stated)	2%	-10%	/	/	1%	?
COc1ccc(N(C)C(=O)c2cnc(N3CCN(c4ncccn4)CC3)c3ccccc23)cc1	-7%[38.3 µM]	28µM*	12	12	-2%	-7%
CC1CCC2(C(=O)O)CCC3(C)C(=CCC4C3(C)CCC3[C@@]4(C)CC(O)C(O)[C@@]3(C)CO)C2C1C (some centres not stated)	4%	-3%	/	/	-4%	6%
Nc1nc(-c2ccc3c(c2)OCCO3)cs1	14%[38.3 µM]	-13%	9	8	-7%	?
Cc1sc2nc(C3CC3)nc(NCCNS(C)(=O)=O)c2c1C	7%[38.3 µM]	-2%	-6	0	-5%	32µM*
COc1ccc2c(c1)C(=O)[C@H](OC(=O)NCc1ccc3c(c1)OCO3)[C@@H](c1ccc(OC)c(Br)c1)O2	-1%	-4%	/	/	/	6%
CCCOCC(O)CCc1n[nH]c(=S)n1-c1ccccc1 (configuration not stated)	7%	/	/	/	/	2%
CCn1c(SCC(=O)NNC(=O)c2ccc(OC)cc2)nnc1-c1cccnc1	7%	/	/	/	/	-3%
COc1ccc(NC(=O)CC2C(=O)N(c3cccc(OC)c3)C(=O)N2Cc2ccco2)cc1 (configuration not stated)	0%	/	/	/	/	16µM*
